Our source for the growth values is PubChem BioAssay (NCI).

Structures are written as SMILES. Values joined by “and” are separate entries in the source; they are usually repeats but may differ in a detail not shown here. Identical values can stand only once. This is part of a sample that, as a whole, favours compounds with a hit. Of some 83,000 tested, about 20% had one in any assay.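 In brief: 96-well plates, 48 h treatment, single concentration, percent growth endpoint.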 Active and inactive are the calls of the source. The calls were made as follows: active = growth percent below 10; inactive = the rest.

The assay relates to TK-10 renal. As to the kind of experiment: NCI-60 one-dose screen, 48 h (100 = growth as untreated, 0 = no growth, -100 = all killed). The conditions noted are these: 10 µM unless noted.
Regarding `CC(O)c1cc2c(s1)C(=O)c1c(C(C)O)csc1C2=O` (stereo unspecified), the growth is -20.6% [100 µM] (active) and -88.8% [100 µM] (active).
The result for `NC(=O)c1[nH]cnc1/N=N/SCC(N)C(=O)O` (stereo unspecified) reads 9.64% [100 µM] (active) and 8.09% [100 µM] (active); that for `CC(=O)Nc1c(C)cc2c(nc3n2CCC3OC(C)=O)c1[N+](=O)[O-]` (stereo unspecified), 120% [100 µM] (inactive) and 104% [100 µM] (inactive).
The result for `CC(=O)O[C@@H]1C[C@@]2(C)[C@@H]3CC=C4[C@@H](C[C@H](O)C(=O)C4(C)C)[C@]3(C)C(=O)C[C@]2(C)[C@H]1[C@@](C)(O)C(=O)/C=C/C(C)(C)OC(C)=O` reads -62% [100 µM] (active) and -91% [100 µM] (active); that for `CC1=CCC2C3(C)CCC2(C(C)C)C1C3` (stereo unspecified) (tested in a mixture with another compound), 17.7% [100 µM] (inactive) and -89.5% [100 µM] (active).
The same measure for `COc1ccc(C2=C(N)c3ccccc3C2=O)cc1`: 79.7% [100 µM] (inactive) and -100% [100 µM] (active).
For `CCCn1c2c(c3ccccc3c1=O)C(=O)c1ccccc1-2`, the growth is 88% [100 µM] (inactive) and 22.3% [100 µM] (inactive).
The same measure for `CCOC(=O)/C(C#N)=C(/NNc1ccccc1)c1ccncc1C(=O)O`: 79.5% [100 µM] (inactive) and -58% [100 µM] (active).
The result for `COc1ccc(CC2c3cc(OC)c(OC)c(OC)c3CC[N+]2(C)C)cc1Oc1ccc(CC2c3cc4c(c(OC)c3CCN2C)OCO4)cc1` (stereo unspecified) reads 85.8% [100 µM] (inactive) and 47.5% [100 µM] (inactive).
The same measure for `CC(=O)c1cc2c(s1)C(=O)c1scc(C(C)=O)c1C2=O`: -9.55% [100 µM] (active) and -86% [100 µM] (active); for `N#Cc1sc2nc(/C=C3/C=CC=CC3=O)c(O)n2c1N`: 78.8% [100 µM] (inactive) and 47.7% [100 µM] (inactive); for `CC1OC(OC2C(O[C@H]3CC[C@@]4(C)C(=CC[C@H]5[C@@H]6C[C@@H]7O[C@]8(CC[C@H](C)CN8)[C@@H](C)[C@@H]7[C@@]6(C)CC[C@@H]54)C3)OC(CO)C(O)C2OC2OC(CO)C(O)C(O)C2O)C(O)C(O)C1O` (stereo partly specified): 95.2% [100 µM] (inactive) and -95% [100 µM] (active).
`CC(C)(C)c1cc(C2COC(=O)COCC(=O)OCCOCCOCCO2)cc(C(C)(C)C)c1O` (stereo unspecified): the growth is -74.5% [100 µM] (active) and -100% [100 µM] (active).
Consider `Nc1nc(Nc2cc(F)c(Cl)c(F)c2)cc(=O)[nH]1`, for which the growth was 111% [100 µM] (inactive) and 27.1% [100 µM] (inactive).
With `CCOc1cc2c(cc1O)/C(=N\N)C[C@@H]1[C@@H]2CC[C@]2(C)[C@@H](O)CC[C@@H]12`, the growth is 36.7% [100 µM] (inactive) and -97% [100 µM] (active).
The result for `CC(=O)c1cc2c(s1)C(=O)c1ccsc1C2=O` reads -38.1% [100 µM] (active) and -100% [100 µM] (active).
`COC(=O)c1ccc(CCc2cc(O)c(Br)cc2O)cc1`: the growth was -97.6% [100 µM] (active) and -100% [100 µM] (active).
For `Oc1ccccc1-c1n[nH]c(-c2ccccc2O)n1`, the growth was 46.3% [100 µM] (inactive) and 4.42% [100 µM] (active).
The result for `CC1(C)CCCC(C)(C2CCC3(C)C2C(O)CC2C4(C)CCC(O)C(C)(C)C4C(O)CC23C)O1` (stereo unspecified) reads 4.11% [100 µM] (active) and -96.5% [100 µM] (active).
The same measure for `N#CC12COC3(CCCCC3C1(C#N)C#N)OC2=N` (stereo unspecified): 41.4% [100 µM] (inactive); for `Cc1cc(-c2nc3ccccc3s2)ccc1N`: 35.5% [100 µM] (inactive) and 15.8% [100 µM] (inactive); for `COc1cc([N+](=O)[O-])c(OC)c2c(Nc3ccc(S(=O)(=O)O)c4cc(S(=O)(=O)O)cc(S(=O)(=O)O)c34)cc(C)nc12`: -99.9% [100 µM] (active) and -100% [100 µM] (active).
On to `C=C1C(=O)OC2/C=C(\CO)C(OC(C)=O)CC(O)/C(C)=C/C(OC(=O)C(C)CC)C12` (stereo unspecified), for which the growth is -36.1% [100 µM] (active) and -92% [100 µM] (active).
In the case of `Oc1ccc(/C=C/c2cc(O)cc3c2C(c2cc(O)cc(O)c2)C(c2ccc(O)c(O)c2)O3)cc1` (stereo unspecified), the growth is -15.5% [100 µM] (active) and -12.5% [100 µM] (active).
With `Cc1ccnc2[nH]c(-c3ccc(F)cc3)cc(=O)c12`, the growth is 66.3% [100 µM] (inactive) and 16.9% [100 µM] (inactive).
Take `Cc1cc(N2CCCC2)c([N+](=O)[O-])cc1[N+](=O)[O-]`: the growth was 89.8% [100 µM] (inactive) and 75.9% [100 µM] (inactive).
